Holding throughout (assay): PBM; 200 nM protein, PBS
Conditions in all cases: dsDNA, one strand shown

Test [1] has as its target HOXB4 (Homo sapiens, UniProt P17483 148-234).
Test [2] concerns the target HOXB4 (Homo sapiens, UniProt P17483 148-234, V174I).
The target in test [3] is ALX4 (Homo sapiens, UniProt Q9H161 200-286).
Test [4] deals with ALX4 (Homo sapiens, UniProt Q9H161 200-286, Q225E).
Test [5] has as its target ALX3 (Homo sapiens, UniProt O95076 139-225, N203Q).
For test [6], the target named is ALX3 (Homo sapiens, UniProt O95076 139-225).
Test [7] deals with PROP1 (Homo sapiens, UniProt O75360 56-141).
Test [8] has as its target PROP1 (Homo sapiens, UniProt O75360 56-141, R99H).
Test [9] addresses ALX3 (Homo sapiens, UniProt O95076 139-225, L168Q).
For test [10], the target named is ALX3 (Homo sapiens, UniProt O95076 139-225, L168V).
For test [11], the target named is PROP1 (Homo sapiens, UniProt O75360 56-141, F88S).
Test [12] deals with ALX3 (Homo sapiens, UniProt O95076 139-225, N203S).
The target in test [13] is PRRX1 (Homo sapiens, UniProt P54821 80-166, F113S).
The target in test [14] is T1, NKX2-6 (Homo sapiens, UniProt A6NCS4 118-204).
T1 sequence: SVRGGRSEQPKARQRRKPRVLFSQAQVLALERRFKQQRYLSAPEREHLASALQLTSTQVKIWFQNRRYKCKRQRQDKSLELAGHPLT

The target of test [15] is T2, NKX2-6 (Homo sapiens, UniProt A6NCS4 118-204, F151L).
T2 sequence: T1 sequence with F34L

The target in test [16] is PRRX1 (Homo sapiens, UniProt P54821 80-166).
For test [17], the target named is T3, PAX4 (Homo sapiens, UniProt O43316 9-242, R200K).
T3 sequence: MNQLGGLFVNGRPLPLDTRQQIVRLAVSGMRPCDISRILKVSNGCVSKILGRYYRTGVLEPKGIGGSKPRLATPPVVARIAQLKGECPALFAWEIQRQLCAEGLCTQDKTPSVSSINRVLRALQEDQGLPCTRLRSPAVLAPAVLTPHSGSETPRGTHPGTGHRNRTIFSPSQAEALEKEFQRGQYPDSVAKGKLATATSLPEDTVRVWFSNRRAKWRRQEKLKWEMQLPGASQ

For test [18], the target named is T4, PAX4 (Homo sapiens, UniProt O43316 9-242).
T4 sequence: T3 sequence with K192R

Test [19] concerns the target T5, PAX4 (Homo sapiens, UniProt O43316 9-242, R200Q).
T5 sequence: T3 sequence with K192Q

For test [20], the target named is T6, PAX4 (Homo sapiens, UniProt O43316 9-242, F177V).
T6 sequence: T3 sequence with F169V, K192R

Test [21] addresses T7, PAX4 (Homo sapiens, UniProt O43316 9-242, F177Y).
T7 sequence: T3 sequence with F169Y, K192R

Test [22] has as its target T8, PAX4 (Homo sapiens, UniProt O43316 9-242, R227W).
T8 sequence: T3 sequence with K192R, R219W

Test [23] has as its target HOXA7 (Homo sapiens, UniProt P31268 116-202).
For test [24], the target named is HOXA7 (Homo sapiens, UniProt P31268 116-202, W177C).
For test [25], the target named is HOXB6 (Homo sapiens, UniProt P17509 132-218, K202E).
The target in test [26] is ALX1 (Homo sapiens, UniProt Q15699 118-204, L144V).
Test [27] has as its target ALX1 (Homo sapiens, UniProt Q15699 118-204, L144R).
For test [28], the target named is ALX1 (Homo sapiens, UniProt Q15699 118-204).
Test [29] deals with HOXB6 (Homo sapiens, UniProt P17509 132-218).

Where a chain is given by its changes, count along the chain named.

HOXB4 (Homo sapiens, UniProt P17483 148-234, V174I), sequence (P17483 148-234 V174I): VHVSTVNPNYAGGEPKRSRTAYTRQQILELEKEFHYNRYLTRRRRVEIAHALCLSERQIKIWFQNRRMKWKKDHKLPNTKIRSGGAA
ALX3 (Homo sapiens, UniProt O95076 139-225), sequence (O95076 139-225): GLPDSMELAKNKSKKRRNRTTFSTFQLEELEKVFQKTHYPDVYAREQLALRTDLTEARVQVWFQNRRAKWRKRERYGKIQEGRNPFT
HOXB4 (Homo sapiens, UniProt P17483 148-234), sequence (P17483 148-234): as the sequence (P17483 148-234 V174I) above, with I27V counted along it
ALX3 (Homo sapiens, UniProt O95076 139-225, N203S), sequence (O95076 139-225 N203S): as the sequence (O95076 139-225) above, with N65S counted along it
ALX3 (Homo sapiens, UniProt O95076 139-225, L168Q), sequence (O95076 139-225 L168Q): as the sequence (O95076 139-225) above, with L30Q counted along it
ALX3 (Homo sapiens, UniProt O95076 139-225, L168V), sequence (O95076 139-225 L168V): as the sequence (O95076 139-225) above, with L30V counted along it
ALX3 (Homo sapiens, UniProt O95076 139-225, N203Q), sequence (O95076 139-225 N203Q): as the sequence (O95076 139-225) above, with N65Q counted along it
PRRX1 (Homo sapiens, UniProt P54821 80-166, F113S), sequence (P54821 80-166 F113S): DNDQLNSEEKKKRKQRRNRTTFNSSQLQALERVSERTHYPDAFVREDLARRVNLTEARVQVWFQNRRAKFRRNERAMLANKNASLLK
PRRX1 (Homo sapiens, UniProt P54821 80-166), sequence (P54821 80-166): as the sequence (P54821 80-166 F113S) above, with S34F counted along it
PROP1 (Homo sapiens, UniProt O75360 56-141, F88S), sequence (O75360 56-141 F88S): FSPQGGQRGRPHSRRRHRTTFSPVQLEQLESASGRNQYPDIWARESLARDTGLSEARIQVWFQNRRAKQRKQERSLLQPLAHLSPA
HOXB6 (Homo sapiens, UniProt P17509 132-218), sequence (P17509 132-218): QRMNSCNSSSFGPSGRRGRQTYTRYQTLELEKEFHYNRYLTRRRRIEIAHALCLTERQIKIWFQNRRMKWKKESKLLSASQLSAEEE
HOXA7 (Homo sapiens, UniProt P31268 116-202, W177C), sequence (P31268 116-202 W177C): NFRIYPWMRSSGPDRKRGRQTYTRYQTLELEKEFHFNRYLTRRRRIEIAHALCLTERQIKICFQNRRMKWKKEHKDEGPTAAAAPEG
PROP1 (Homo sapiens, UniProt O75360 56-141), sequence (O75360 56-141): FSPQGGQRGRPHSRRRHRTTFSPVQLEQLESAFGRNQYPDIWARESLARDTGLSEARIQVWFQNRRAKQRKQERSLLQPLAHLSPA
ALX4 (Homo sapiens, UniProt Q9H161 200-286, Q225E), sequence (Q9H161 200-286 Q225E): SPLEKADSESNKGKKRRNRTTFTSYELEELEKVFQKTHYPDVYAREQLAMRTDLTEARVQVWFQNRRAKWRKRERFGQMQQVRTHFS
HOXA7 (Homo sapiens, UniProt P31268 116-202), sequence (P31268 116-202): as the sequence (P31268 116-202 W177C) above, with C62W counted along it
ALX4 (Homo sapiens, UniProt Q9H161 200-286), sequence (Q9H161 200-286): as the sequence (Q9H161 200-286 Q225E) above, with E26Q counted along it
ALX1 (Homo sapiens, UniProt Q15699 118-204, L144V), sequence (Q15699 118-204 L144V): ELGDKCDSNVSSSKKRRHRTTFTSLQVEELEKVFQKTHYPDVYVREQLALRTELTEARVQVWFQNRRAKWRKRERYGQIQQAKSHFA
PROP1 (Homo sapiens, UniProt O75360 56-141, R99H), sequence (O75360 56-141 R99H): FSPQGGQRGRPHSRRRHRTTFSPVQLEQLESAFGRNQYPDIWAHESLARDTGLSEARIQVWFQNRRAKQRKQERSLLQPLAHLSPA
HOXB6 (Homo sapiens, UniProt P17509 132-218, K202E), sequence (P17509 132-218 K202E): as the sequence (P17509 132-218) above, with K71E counted along it
ALX1 (Homo sapiens, UniProt Q15699 118-204), sequence (Q15699 118-204): as the sequence (Q15699 118-204 L144V) above, with V27L counted along it
ALX1 (Homo sapiens, UniProt Q15699 118-204, L144R), sequence (Q15699 118-204 L144R): as the sequence (Q15699 118-204 L144V) above, with V27R counted along it

As to CGAATCTC, the binding signal with HOXB4 [1] was 7.71 upbm affinity estimate (log intensity, higher = more binding, comparable within an allelic series); in the test with HOXB4 [2], 7.74 upbm affinity estimate (log intensity, higher = more binding, comparable within an allelic series).

As for GCTGCGCC, the binding signal was 7.58 upbm affinity estimate (log intensity, higher = more binding, comparable within an allelic series) with HOXB4 [1]; 8.05 upbm affinity estimate (log intensity, higher = more binding, comparable within an allelic series) in the test with ALX4 [3]; 8.03 upbm affinity estimate (log intensity, higher = more binding, comparable within an allelic series) with ALX4 [4]; 7.62 upbm affinity estimate (log intensity, higher = more binding, comparable within an allelic series) with HOXB4 [2]; 7.68 upbm affinity estimate (log intensity, higher = more binding, comparable within an allelic series) in the test with ALX3 [5]; 7.52 upbm affinity estimate (log intensity, higher = more binding, comparable within an allelic series) in the test with ALX3 [6]. In addition, the binding signal with PROP1 [7] is 6.8 upbm affinity estimate (log intensity, higher = more binding, comparable within an allelic series); with PROP1 [8] it was 6.45 upbm affinity estimate (log intensity, higher = more binding, comparable within an allelic series); with ALX3 [9], 7.66 upbm affinity estimate (log intensity, higher = more binding, comparable within an allelic series); with ALX3 [10], 7.62 upbm affinity estimate (log intensity, higher = more binding, comparable within an allelic series); in the test with PROP1 [11] it was 6.48 upbm affinity estimate (log intensity, higher = more binding, comparable within an allelic series); with ALX3 [12] it was 7.7 upbm affinity estimate (log intensity, higher = more binding, comparable within an allelic series).

Take GTCGATGA: the binding signal with HOXB4 [1] was 9.83 upbm affinity estimate (log intensity, higher = more binding, comparable within an allelic series); with HOXB4 [2], 9.24 upbm affinity estimate (log intensity, higher = more binding, comparable within an allelic series).

Turning to CAGGCACG, the binding signal is 7.26 upbm affinity estimate (log intensity, higher = more binding, comparable within an allelic series) in the test with HOXB4 [1]; 9.38 upbm affinity estimate (log intensity, higher = more binding, comparable within an allelic series) in the test with PRRX1 [13]; 7.43 upbm affinity estimate (log intensity, higher = more binding, comparable within an allelic series) in the test with HOXB4 [2]; 9.31 upbm affinity estimate (log intensity, higher = more binding, comparable within an allelic series) with NKX2-6 [14]; 9.26 upbm affinity estimate (log intensity, higher = more binding, comparable within an allelic series) in the test with NKX2-6 [15]; 9.24 upbm affinity estimate (log intensity, higher = more binding, comparable within an allelic series) with PRRX1 [16].

For AGACCAGC, the binding signal is 7.43 upbm affinity estimate (log intensity, higher = more binding, comparable within an allelic series) in the test with HOXB4 [1]; 9.14 upbm affinity estimate (log intensity, higher = more binding, comparable within an allelic series) with PAX4 [17]; 9.21 upbm affinity estimate (log intensity, higher = more binding, comparable within an allelic series) with PAX4 [18]; 7.5 upbm affinity estimate (log intensity, higher = more binding, comparable within an allelic series) in the test with HOXB4 [2]; 9.31 upbm affinity estimate (log intensity, higher = more binding, comparable within an allelic series) with PAX4 [19]; 9.23 upbm affinity estimate (log intensity, higher = more binding, comparable within an allelic series) with PAX4 [20]. Further, the binding signal with PAX4 [21] was 9.22 upbm affinity estimate (log intensity, higher = more binding, comparable within an allelic series); with PAX4 [22], 9.29 upbm affinity estimate (log intensity, higher = more binding, comparable within an allelic series).

On to CACGCCGA, for which the binding signal was 7.66 upbm affinity estimate (log intensity, higher = more binding, comparable within an allelic series) in the test with HOXB4 [1] and 7.67 upbm affinity estimate (log intensity, higher = more binding, comparable within an allelic series) in the test with HOXB4 [2].

For CCTGGAAG, the binding signal is 7.71 upbm affinity estimate (log intensity, higher = more binding, comparable within an allelic series) in the test with HOXB4 [1] and 7.54 upbm affinity estimate (log intensity, higher = more binding, comparable within an allelic series) with HOXB4 [2].

With CCTGCCCC, the binding signal with HOXB4 [1] was 7.51 upbm affinity estimate (log intensity, higher = more binding, comparable within an allelic series); with PAX4 [17], 9.03 upbm affinity estimate (log intensity, higher = more binding, comparable within an allelic series); in the test with PAX4 [18], 9.15 upbm affinity estimate (log intensity, higher = more binding, comparable within an allelic series); with HOXB4 [2], 7.65 upbm affinity estimate (log intensity, higher = more binding, comparable within an allelic series); with PAX4 [19] it was 9.01 upbm affinity estimate (log intensity, higher = more binding, comparable within an allelic series); in the test with PAX4 [20] it was 9.07 upbm affinity estimate (log intensity, higher = more binding, comparable within an allelic series). In addition, the binding signal with PAX4 [21] was 9 upbm affinity estimate (log intensity, higher = more binding, comparable within an allelic series); with PAX4 [22] it was 9.13 upbm affinity estimate (log intensity, higher = more binding, comparable within an allelic series).

As for GTTCATTA, the binding signal in the test with HOXB4 [1] is 13 upbm affinity estimate (log intensity, higher = more binding, comparable within an allelic series); in the test with HOXA7 [23], 10.2 upbm affinity estimate (log intensity, higher = more binding, comparable within an allelic series); with HOXB4 [2], 13.6 upbm affinity estimate (log intensity, higher = more binding, comparable within an allelic series); with HOXA7 [24] it was 8.87 upbm affinity estimate (log intensity, higher = more binding, comparable within an allelic series).

For the sequence ACCCCCGT, the binding signal with HOXB4 [1] is 7.65 upbm affinity estimate (log intensity, higher = more binding, comparable within an allelic series); in the test with HOXB6 [25], 8.84 upbm affinity estimate (log intensity, higher = more binding, comparable within an allelic series); with HOXB4 [2], 7.64 upbm affinity estimate (log intensity, higher = more binding, comparable within an allelic series); with ALX1 [26], 6.28 upbm affinity estimate (log intensity, higher = more binding, comparable within an allelic series); with ALX3 [5] it was 7.64 upbm affinity estimate (log intensity, higher = more binding, comparable within an allelic series); with ALX1 [27] it was 6.2 upbm affinity estimate (log intensity, higher = more binding, comparable within an allelic series). Besides, the binding signal is 7.58 upbm affinity estimate (log intensity, higher = more binding, comparable within an allelic series) with ALX3 [6]; 7.58 upbm affinity estimate (log intensity, higher = more binding, comparable within an allelic series) with ALX3 [9]; 7.57 upbm affinity estimate (log intensity, higher = more binding, comparable within an allelic series) in the test with ALX3 [10]; 6.29 upbm affinity estimate (log intensity, higher = more binding, comparable within an allelic series) with ALX1 [28]; 7.61 upbm affinity estimate (log intensity, higher = more binding, comparable within an allelic series) with ALX3 [12]; 8.76 upbm affinity estimate (log intensity, higher = more binding, comparable within an allelic series) in the test with HOXB6 [29].

Turning to CCCCCGTA, the binding signal in the test with HOXB4 [1] is 7.91 upbm affinity estimate (log intensity, higher = more binding, comparable within an allelic series); in the test with PRRX1 [13], 9 upbm affinity estimate (log intensity, higher = more binding, comparable within an allelic series); in the test with HOXB4 [2] it was 7.84 upbm affinity estimate (log intensity, higher = more binding, comparable within an allelic series); with ALX3 [5] it was 7.68 upbm affinity estimate (log intensity, higher = more binding, comparable within an allelic series); in the test with ALX3 [6] it was 7.71 upbm affinity estimate (log intensity, higher = more binding, comparable within an allelic series); with ALX3 [9], 7.65 upbm affinity estimate (log intensity, higher = more binding, comparable within an allelic series). For the same sequence, the binding signal was 7.65 upbm affinity estimate (log intensity, higher = more binding, comparable within an allelic series) in the test with ALX3 [10]; 7.65 upbm affinity estimate (log intensity, higher = more binding, comparable within an allelic series) with ALX3 [12]; 9.39 upbm affinity estimate (log intensity, higher = more binding, comparable within an allelic series) in the test with PRRX1 [16].

ACGTAGCA: the binding signal with HOXB4 [1] is 7.63 upbm affinity estimate (log intensity, higher = more binding, comparable within an allelic series); with HOXB4 [2] it was 7.7 upbm affinity estimate (log intensity, higher = more binding, comparable within an allelic series).
